Reference: PubChem BioAssay (NCATS)
Results filed as inconclusive are left out. A number with no mark means an inactive call. Calls come from the whole dose curve; as a rule, active = well fitted cell-killing curve with a large enough effect; inconclusive = small, poorly fitted or top-dose-only effect, or effect the other way; inactive = flat fitted curve, though single readings scatter.

Tested on: PA-1
Assay: Primary qHTS to identify gynecologic anti-cancer compounds using libraries of approved drugs and bioactive compounds (AID 1345084); note: nearly all actives have a fitted effect of over 55% in size
Conditions: Gynecologic cancer cell panel viability, ATPlite luminescence, 48 h; series mostly up to 57.5 µM; activity change, negative = cytotoxicity: at the top concentration
Method in brief: (§1)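 ATP-based viability (ATPlite), 1,000 cells/well, 16 h pre-incubation, 48 h compound at 37 C, 5% CO2, 15 min RT before read.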
% is set by controls: 0 for no effect and ±100 for the full control effect.

SMILES | activity change, negative = cytotoxicity
CCOC(=O)CSc1nc2c(sc3ccccc32)c(=O)n1CCCN1CCCC1 | -3.73%
CC1CCC2(C(=O)O)CCC3(C)C(=CCC4C5(C)CCC(O)C(C)(C(=O)O)C5CCC43C)C2C1(C)O (centres undefined) | 0.902% [at 25.3 µM]
Cc1ccccc1N1CCN(S(=O)(=O)C[C@]23CC[C@H](C[C@@H]2NC(=O)[C@@H](N)CCS(C)(=O)=O)C3(C)C)CC1 | 10.8%
C/C=C(\C)C(=O)OCC1OC(OCC2OC(OC3(CO)OC(CO)C(O)C3O)C(O)C(O)C2O)C(O)C(O)C1O (centres undefined) | -8.63% [at 25.3 µM]
COc1ccc(/C=C/C(=O)O[C@@H]2[C@@H](OC(C)=O)[C@@H](OC(C)=O)[C@H](O[C@H]3[C@@H]4C=CO[C@@H](O[C@@H]5O[C@H](CO)[C@@H](O)[C@H](O)[C@H]5O)[C@@H]4[C@@]4(CO)O[C@@H]34)O[C@H]2C)cc1 | 8.2% [at 25.3 µM]
CC1=C2C[C@@]3(C)[C@@H](CCC[C@@H]3C)C[C@@]2(O)OC1=O | 3.5%
COC(=O)/C=C/c1ccc(O[C@@H]2O[C@H](CO)[C@@H](O)[C@H](O)[C@H]2O)cc1 | -0.808% [at 38.5 µM]
FC(F)(F)Oc1ccc(-c2ccc3nnc(C(F)(F)F)n3c2)cc1 | -2.6%
C=C(C(=O)O)C1CC(OC(=O)CC(C)CC)C2(C)CCCC(=C)C2C1 (centres undefined) | -16.5% [at 38.5 µM]
CC(C)(O)C1CC=C(C(=O)OC[C@H]2O[C@@H](OC(=O)C3=CCC(C(C)(C)O)CC3)[C@H](O)[C@@H](O)[C@@H]2O)CC1 (some centres undefined) | 2.67% [at 25.3 µM]
C[C@@H]1O[C@@H](O[C@@H]2[C@@H](O)[C@H](O[C@@H]3[C@@H](O)[C@@H](O)[C@H](O[C@H]4[C@H](OC(=O)[C@]56CCC(C)(C)C[C@H]5C5=CCC7[C@@]8(C)C[C@H](O)[C@H](O[C@@H]9O[C@H](C(=O)O)[C@@H](O)[C@H](O)[C@H]9O)[C@@](C)(CO)C8[C@H](O)C[C@@]7(C)[C@]5(C)C[C@H]6O)O[C@@H](CO)[C@@H]4O)O[C@H]3C)OC[C@H]2O)[C@H](O)[C@H](O)[C@H]1O (some centres undefined) | 24% [at 6.55 µM]
O=C(O)c1cccc(C(=O)CCC2OC(n3cnc4c(=O)[nH]cnc43)C(O)C2O)c1 (centres undefined) | -0.629% [at 25.3 µM]
CC1(CO)CCCC2(C)C1C(OC(=O)c1ccccc1)CC1C(=O)OCC12O (centres undefined) | 21.6% [at 38.5 µM]
CC1C2=CC(=O)OC2(O)CC2C1C(O)CC1C(C)(CO)CCCC21C (centres undefined) | -1.72% [at 38.5 µM]
COc1cc2c(cc1OC)N1C(=O)C[C@@]34C=CC[N@+]5([O-])CC[C@H]2[C@H](CC3)[C@@]145 | 5.53% [at 38.5 µM]
CCCN1CCC[C@@H](c2cccc(S(C)(=O)=O)c2)C1 | 11.6%
CC1CCC2(C(=O)OC3OC(CO)C(O)C(O)C3O)CCC3(C)C(=CCC4C5(C)CCC(O)C(C)(CO)C5CCC43C)C2C1(C)O (centres undefined) | -3.6% [at 25.3 µM]
COc1ccc(Oc2c(Cl)cnn(C3c4ccccc4-c4ccccc43)c2=O)cc1 | -14.2%
Cc1nnc(-c2sc(NC(=O)[C@H](C(C)C)n3c(=O)[nH]c4ccccc4c3=O)nc2C)o1 | 17.5%

Tested on: SKOV3
Assay: as above
Conditions: Gynecologic cancer cell panel viability, ATPlite luminescence, 48 h; series mostly up to 57.5 µM; activity change, negative = cytotoxicity: at the top concentration
Method in brief: as §1

SMILES | activity change, negative = cytotoxicity
CC1(C)CC[C@]2(C(=O)O[C@@H]3O[C@H](CO)[C@@H](O)[C@H](O)[C@H]3O)CC[C@]3(C)C(=CCC4[C@@]5(C)CC[C@H](OC6OC(C(=O)O)C(OC7OC(CO)C(O)C(O)C7O)C(O)C6O)C(C)(C)C5CC[C@]43C)C2C1 (some centres undefined) | 0% [at 11.6 µM]
COc1cccc(CN(C(=O)CC(C)(C)C)C2CC(C(=O)N3CCNCC3)N(Cc3ccc4c(c3)OCO4)C2)c1 (centres undefined) | -3.63%
C/C=C(/C)C(=O)OC1CC(C)(C)CC2C3=CCC4C5(C)CCC(OC6OC(C)C(OC7OC(C(=O)O)C(O)C(OC8OC(CO)C(O)C(O)C8OC8OC(CO)C(O)C(O)C8O)C7O)C(O)C6O)C(C)(C)C5CCC4(C)C3(C)C(OC(=O)/C=C/C=C/C=C/CCC)C(OC(C)=O)C12CO (centres undefined) | -20.2% [at 6.55 µM]
Cc1ccc(-c2c(-c3nn(C)c4ncnc(N5CC[C@H](N6CCCCC6)C5)c34)cnn2C)cc1 | 16.6%
O=C(O)c1cc(O[C@@H]2O[C@H](CO)[C@@H](O)[C@H](O)[C@H]2O)ccc1O | 2.27% [at 38.5 µM]
Nc1nc(COC(=O)c2ccc([N+](=O)[O-])cc2)nc(Nc2ccccc2)n1 | -0.953%
C[C@@H]1O[C@@H](O[C@H]2[C@H](O[C@H]3[C@H](O[C@H]4CC[C@@]5(C)C(CC[C@]6(C)C5CC=C5[C@@H]7CC(C)(C)C[C@@H](O)[C@]7(C)CC[C@]56C)[C@@]4(C)CO)O[C@H](C(=O)O)[C@@H](O)[C@@H]3O)O[C@H](CO)[C@H](O)[C@@H]2O)[C@H](O)[C@H](O)[C@H]1O (some centres undefined) | 11% [at 11.6 µM]
COc1cc(CO)ccc1O[C@@H]1O[C@H](CO)[C@@H](O)[C@H](O)[C@H]1O | -4.32% [at 38.5 µM]
COC(=O)c1c(CC=C(C)C)c(OC2OC(CO)C(O)C(O)C2O)c2ccccc2c1OC1OC(CO)C(O)C(O)C1O (centres undefined) | 21.1% [at 25.3 µM]
Cc1ccc(C)c(NC(=O)CNS(=O)(=O)c2ccc3[nH]c(=O)oc3c2)c1 | 9.9%
CO[C@H]1c2cc(C(C)C)c(O)c(O)c2[C@@]23CCCC(C)(C)C2[C@@H]1OC3=O (some centres undefined) | -15.2% [at 38.5 µM]
COc1cc(C(C)=O)ccc1O[C@@H]1O[C@H](CO[C@@H]2OC[C@@H](O)[C@H](O)[C@H]2O)[C@@H](O)[C@H](O)[C@H]1O | 8.71% [at 25.3 µM]
CN[C@H](CNC(=O)N1CCC[C@@H]([C@@H](OCCNC(=O)OC)c2cccc(Cl)c2)C1)C[C@H]1CCCOC1 | 10.9%
O=C(O)CCc1cc2ccoc2cc1O[C@@H]1O[C@H](CO)[C@@H](O)[C@H](O)[C@H]1O | 5.44% [at 38.5 µM]
CC(C)[C@@H](C(=O)O)N1Cc2c(cc(O)c3c2O[C@]2(C3)[C@H](C)CCC3C(C)(C)[C@H](O)[C@H](O)C[C@@]32C)C1=O (some centres undefined) | 2.96% [at 25.3 µM]
CC1CCC2(C(=O)O)CCC3(C)C(=CCC4C5(C)CCC(O)C(C)(C(=O)O)C5CCC43C)C2C1(C)O (centres undefined) | 19.1% [at 25.3 µM]
Cc1ccccc1N1CCN(S(=O)(=O)C[C@]23CC[C@H](C[C@@H]2NC(=O)[C@@H](N)CCS(C)(=O)=O)C3(C)C)CC1 | -1.44%
C/C=C(\C)C(=O)OCC1OC(OCC2OC(OC3(CO)OC(CO)C(O)C3O)C(O)C(O)C2O)C(O)C(O)C1O (centres undefined) | 33.1% [at 25.3 µM]

SMILES | activity change, negative = cytotoxicity
COc1ccc(/C=C/C(=O)O[C@@H]2[C@@H](OC(C)=O)[C@@H](OC(C)=O)[C@H](O[C@H]3[C@@H]4C=CO[C@@H](O[C@@H]5O[C@H](CO)[C@@H](O)[C@H](O)[C@H]5O)[C@@H]4[C@@]4(CO)O[C@@H]34)O[C@H]2C)cc1 | -1.98% [at 25.3 µM]
CC1=C2C[C@@]3(C)[C@@H](CCC[C@@H]3C)C[C@@]2(O)OC1=O | 4.79%
COC(=O)/C=C/c1ccc(O[C@@H]2O[C@H](CO)[C@@H](O)[C@H](O)[C@H]2O)cc1 | 2.38% [at 38.5 µM]
FC(F)(F)Oc1ccc(-c2ccc3nnc(C(F)(F)F)n3c2)cc1 | 1.16%
C=C(C(=O)O)C1CC(OC(=O)CC(C)CC)C2(C)CCCC(=C)C2C1 (centres undefined) | -2.78% [at 38.5 µM]
CC(C)(O)C1CC=C(C(=O)OC[C@H]2O[C@@H](OC(=O)C3=CCC(C(C)(C)O)CC3)[C@H](O)[C@@H](O)[C@@H]2O)CC1 (some centres undefined) | 0% [at 25.3 µM]
N#Cc1ccc(C2CCCc3cncn32)cc1 (centres undefined) | -41.8% [at 25.3 µM]
C[C@@H]1O[C@@H](O[C@@H]2[C@@H](O)[C@H](O[C@@H]3[C@@H](O)[C@@H](O)[C@H](O[C@H]4[C@H](OC(=O)[C@]56CCC(C)(C)C[C@H]5C5=CCC7[C@@]8(C)C[C@H](O)[C@H](O[C@@H]9O[C@H](C(=O)O)[C@@H](O)[C@H](O)[C@H]9O)[C@@](C)(CO)C8[C@H](O)C[C@@]7(C)[C@]5(C)C[C@H]6O)O[C@@H](CO)[C@@H]4O)O[C@H]3C)OC[C@H]2O)[C@H](O)[C@H](O)[C@H]1O (some centres undefined) | -4.92% [at 6.55 µM]
C=C1C2CCC3C(CCC4[C@@]3(C)CCC[C@@]4(C)C(=O)O)(C2)[C@@H]1OC(=O)/C(C)=C\C (some centres undefined) | -8.44% [at 25.3 µM]
O=C(O)c1cccc(C(=O)CCC2OC(n3cnc4c(=O)[nH]cnc43)C(O)C2O)c1 (centres undefined) | -15.7% [at 25.3 µM]
CC1(CO)CCCC2(C)C1C(OC(=O)c1ccccc1)CC1C(=O)OCC12O (centres undefined) | 13.9% [at 38.5 µM]
CC1C2=CC(=O)OC2(O)CC2C1C(O)CC1C(C)(CO)CCCC21C (centres undefined) | 10.6% [at 38.5 µM]
COc1cc2c(cc1OC)N1C(=O)C[C@@]34C=CC[N@+]5([O-])CC[C@H]2[C@H](CC3)[C@@]145 | -9.75% [at 38.5 µM]
CCCN1CCC[C@@H](c2cccc(S(C)(=O)=O)c2)C1 | 0%
CC1CCC2(C(=O)OC3OC(CO)C(O)C(O)C3O)CCC3(C)C(=CCC4C5(C)CCC(O)C(C)(CO)C5CCC43C)C2C1(C)O (centres undefined) | -15.9% [at 25.3 µM]
COc1ccc(Oc2c(Cl)cnn(C3c4ccccc4-c4ccccc43)c2=O)cc1 | 12.5%
Cc1nnc(-c2sc(NC(=O)[C@H](C(C)C)n3c(=O)[nH]c4ccccc4c3=O)nc2C)o1 | 8.67%
